# An excerpt weighted towards active compounds, which were near 14% of everything screened.
# HCMV inh – inhibitors of human cytomegalovirus | HFF cells, HCMV-luciferase reporter, 72 h; stronger effect = lower value | activity change, negative = inhibition, % at 57.5 µM | 4.5% of 410,000 active; in the data active = activity change below about -60%; inconclusive = no clear call, values can overlap the other calls; inactive = above about -39%
#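 Luciferase read-out from HCMV-luciferase-infected HFFs (MOI 1 PFU/cell) 72 h post infection at 37C; compounds added after 16 h cell attachment; activity normalized between buffer-only basal and Salinomycin (10uM) inhibitor controls.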
# Giardia FBPA inh – inhibitors of Giardia lamblia fructose-1,6-bisphosphate aldolase. A8B2U2. purified Giardia FBPA. Potency, µM (highest dose often 59.6 µM), without a hit: top-dose activity, negative = inhibition, most hits filed as inhibitors. 0.71% of 290,000 active. AID 2451; note: potency is the fitted concentration of half-maximal effect; nearly all actives have a fitted effect of over 55% in size
# Target sequence (A8B2U2 whole entry, looked up): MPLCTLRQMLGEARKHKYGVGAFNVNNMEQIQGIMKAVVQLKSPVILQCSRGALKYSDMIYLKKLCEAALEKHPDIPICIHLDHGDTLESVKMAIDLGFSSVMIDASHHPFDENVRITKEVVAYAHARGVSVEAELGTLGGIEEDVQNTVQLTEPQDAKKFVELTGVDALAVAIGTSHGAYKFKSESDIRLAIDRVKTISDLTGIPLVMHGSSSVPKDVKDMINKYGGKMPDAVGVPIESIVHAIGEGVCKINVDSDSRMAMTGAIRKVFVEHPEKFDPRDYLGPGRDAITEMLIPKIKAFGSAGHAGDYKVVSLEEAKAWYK
#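 40 nM FBPA preincubated 10 min at RT with compound (up to 57.5 uM final), then substrate plus GAPDH/TPI/NAD/arsenate coupling and diaphorase/resazurin added. Fluorescence read after 20 min at RT, 525/598 nm.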
# Pf growth 96h – P. falciparum growth inhibition at 96 hours; Potency, µM (highest dose often 28.7 µM), without a hit: at the top dose activity change, negative = inhibition, usual class: inhibitors; P. falciparum luciferase reporter growth, 96 h; AID 504834; 6.9% of 320,000 active; note: potency is the fitted concentration of half-maximal effect
#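 Parasite growth measured via integrated firefly luciferase reporter in P. falciparum. Infected erythrocytes at 2% hematocrit, 0.05% parasitemia final were treated 96 hours at 37 C under 5% CO2, and luminescence was read.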
# Sm TGR inh – inhibitors of Schistosoma mansoni thioredoxin glutathione reductase. Q962Y6. purified TGR, DTNB reduction, TNB absorbance 405 nm. Potency, µM (doses to about 114 µM), for inactives: top-dose activity change, negative = inhibition, hits mostly inhibitors. 3% of 360,000 active. AID 485364; note: potency is the fitted concentration of half-maximal effect; nearly all actives have a fitted effect of over 60% in size
#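 TGR 20 nM + NADPH 100 uM (dispensed conc.), cpd preinc 15 min RT; start with NADPH (500 uM addition) then DTNB (15 mM addition). Kinetic TNB absorbance, 405 nm filter. Four-parameter Hill fit across titration.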
# Pf growth 48h – P. falciparum growth inhibition at 48 hours (one generation). P. falciparum luciferase growth in erythrocytes, 48 h. Potency, µM (series often up to 28.7 µM), for inactives: top-dose activity change, negative = inhibition, most hits filed as inhibitors. 5.9% of 310,000 active; note: potency is the fitted concentration of half-maximal effect
#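 Cell-based growth assay: transgenic P. falciparum expressing firefly luciferase, cultured in red cells within RPMI 1640 containing 0.5% w/v Albumax, 24 mM bicarbonate and gentamycin. A drop in luciferase activity indicates inhibition.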
# * marks the source's active call; other numbers are inactive results; ? = inconclusive; . = no result shown; ! = not active in a repeat; [ ] = another dose, or the depositor's remark. Unless noted, calls come from the whole dose curve; as a rule, active = well fitted curve in the direction sought with a large enough effect; inconclusive = small, poorly fitted or top-dose-only effect, or another doubt; inactive = no such curve, though single readings can be large; an effect the other way counts as inactive or inconclusive. % is set by controls: 0 for no effect and ±100 for the full control effect.
SMILES,HCMV inh,Giardia FBPA inh,Pf growth 96h,Sm TGR inh,Pf growth 48h
C/C(=N\NC(=S)NC1CCCCC1)c1cccc(C(F)(F)F)c1,3.1,0.9%,?,-3.0%,3.7µM*
Cc1cccc(C)c1NC(=O)CSc1nc(C2CC2)nc2ccccc12,-7.5,0.2%,-6.9%,-8.8%,-0.8%
O=S(=O)(Cc1ccccc1Cl)NCCc1ccccc1,?,0.1%,4.3%,6.2%,-6.2%
COc1ccccc1/C=C1\SC(=O)N(CC(=O)NCCCn2ccnc2)C1=O,?,-5.6%,?,1.2%,11.7µM*
COc1cc(C(=O)N2CCCCC2c2cc(C(=O)Nc3ccccc3Cl)no2)cc(OC)c1C (stereo not given),46.0,.,.,.,.
CCn1c(CN2CCOCC2)nc2cc(NC(=O)c3ccccc3[N+](=O)[O-])ccc21,1.1,.,.,-6.7%,.
Cc1cc(C)c2c(ccc3ccccc32)n1,-11.7,.,.,.,.
CC1(C)CC(N2CCCC2)=CC(=[N+]2CCCC2)C1,-94.2*,2.0%,0.329µM*,-11.7%,1.47µM*
O=c1c2c([nH]c3ccccc13)CCCC2,-10.0,-4.6%,1.85µM*,3.6%,1.85µM*
Cc1ccc(C2c3[nH]c4ccccc4c3CCN2C(=O)CCc2ccccc2)cc1 (stereo not given),-86.0*,.,.,0.4%,.
CCOC(=O)c1c(NC(C)=O)c2c3c(sc2n1Cc1cccc(Cl)c1)CCCC3,-83.6*,.,.,7.0%,.
COc1cc([N+](=O)[O-])ccc1NC(=S)Nc1cccc(C(=O)O)c1,13.9,-5.3%,1.47µM*,?,-9.7%
Cc1sc2ncnc(N3CCC(C(=O)NNC(=O)COc4ccccc4Cl)CC3)c2c1C,-32.8,.,?,-7.1%,11.7µM*
CCN(CC)CCCN1C=C2C(=O)C(C)(OC(=O)CCc3ccccc3)C(=O)C=C2C=C1c1ccc(C#N)cc1 (stereo not given),.,?,?,39.8µM*,?
COc1cccc(N(C(=O)Cn2nnc(-c3ccc(C)cc3)n2)C(C(=O)NC(C)(C)C)c2c[nH]c3ccccc23)c1 (stereo not given),-65.9*,-9.3%,2.33µM*,1.2%,11.7µM*
Cc1cc(C(=O)CSc2nnc(NCc3ccccc3)s2)c(C)n1C,-1.6,2.5%,52.7%,3.3%,?
CCOc1ccccc1NC(=O)Nc1cc2c(cc1N1CCCCC1)n(CC)c(=O)n2CC,-61.6*,.,.,-12.1%,.
COc1cccc(/C=C2\SC(=O)N(CCC(=O)NC3CCS(=O)(=O)C3)C2=O)c1 (stereo not given),1.6,.,9.28µM*,-11.9%,-3.0%
Cc1ccc(N2CC(C(=O)Nc3ccc4c(c3)OCO4)CC2=O)cc1 (stereo not given),8.1,-6.8%,10.2%,1.2%,-2.6%
O=C(CSc1nnnn1C1CCCC1)NCc1ccc2c(c1)OCO2,7.5,2.0%,10.4µM*,-16.4%,3.6%
COc1ccc(-c2nc(CS(=O)CC(=O)NC3CCCC3)c(C)o2)cc1 (stereo not given),2.3,-8.7%,-5.3%,?,12.0%
Cc1ccc(C)c(N2CCN(c3nc4ccc(C(=O)c5ccccc5)cc4n4cnnc34)CC2)c1,3.3,.,.,3.6%,.
CCOC(=O)N1CCc2c(sc3c2c(=O)n(Cc2ccccc2)c(=O)n3Cc2ccccc2F)C1,12.0,1.9%,?,-3.3%,2.62µM*
CCCOC(=O)c1ccc(Oc2c(-c3ccc(O)cc3O)n[nH]c2C)cc1,-76.8*,0.4%,?,0.3%,35.9%
Cc1c(NC(=O)[C@@H](NC(=O)c2ccc(Cl)c([N+](=O)[O-])c2)C(C)C)c(=O)n(-c2ccccc2)n1C,39.3,.,.,.,.
SMILES,HCMV inh,Giardia FBPA inh,Pf growth 96h,Sm TGR inh,Pf growth 48h
CCN(CC)S(=O)(=O)c1ccc(OC(C)C)c(NC(=O)C2=COCCO2)c1,?,.,8.28µM*,0.0%,?
CCN1C(=O)[C@H]2[C@@H](c3ccc(-c4cccc(Cl)c4)c(OC)c3)N3CCCC[C@@]3(C(=O)OC)[C@H]2C1=O,-5.0,.,.,.,.
O=C1CC(N2CCOCC2)C(=O)N1c1ccc(Cl)cc1 (stereo not given),-1.5,1.5%,0.0%,22.4µM*,7.38µM*
Cc1cccc(C(C)C)c1-n1nnnc1-c1ccccc1,15.5,?,-7.4%[5.75 µM],3.3%,10.4µM*
Cc1ccc(-c2nc3c(c(=O)[nH]c(=O)n3Cc3ccccc3)n2C)o1,?,-23.0%,17.3%,3.55µM*,-8.9%
CCOc1ccc(OCCC(=O)OCC(=O)N2CCN(S(=O)(=O)c3ccc(Cl)cc3)CC2)cc1,10.9,-0.1%,-3.5%,?,-21.4%
CC(C)OC(=O)c1ccc(NC(=O)Cn2c(-c3nonc3N)nc3ccccc32)cc1,11.2,1.0%,8.28µM*,0.0%,10.4µM*
CSc1ccc(Cl)c(C(=O)N2CCOc3ccccc32)c1,-19.5,-2.1%,-24.7%,6.0%,-2.3%
COc1cccc(/C=N/Nc2nc3ccccc3[nH]2)c1OC,153.6,0.2%,10.4µM*,1.7%,?
Cc1noc(C)c1COc1ccccc1C(=O)N1CCN(S(=O)(=O)c2ccc(C(C)C)cc2)CC1,-75.3*,.,.,.,.
CC(OCC(O)CN(C)CCOc1ccccc1)c1ccc(Cl)cc1 (stereo not given),14.7,-15.3%,11.7µM*,1.7%,?
Nc1ccc(C2=Nc3cccc4cccc(c34)N2)cc1,-0.5,19.7%,20.2%,?,?
CCN1/C(=C2\C(=O)N(C)C(=S)N2C)C=Cc2ccccc21,-29.4,-19.2%,37.8%,0.2%,?
CN(c1ccccc1)S(=O)(=O)c1cccc(NC(=O)C2=NN(c3ccccc3)C(=O)CC2)c1,-16.8,.,.,.,.
COc1ccc(Cl)cc1Cn1c(C)c(C(=O)NCc2cccc([N+](=O)[O-])c2)sc1=O,-9.5,.,.,.,.
O=C(COc1ccccc1F)Nc1nnc(SCc2cc(=O)n3ccccc3n2)s1,7.7,.,.,0.0%,.
CN(C(=O)c1ccc(NC(=O)Cc2ccc(NC(=O)C3CCCN(C(=O)CCc4ccccc4)C3)cc2)cc1)C1CC1 (stereo not given),-86.4*,.,?,-9.1%,13.1µM*
CC1=Nc2cccc3cccc(c23)N1,-25.5,5.9%,?,39.8µM*,?
CC(C)c1ccc(CN2C(=O)C(n3cccc3)c3ccccc32)cc1 (stereo not given),-5.3,.,.,.,.
CCOC(=O)C1CCN(C(c2ccc(C)cc2)c2c(O)cc(C)n(CCOC)c2=O)CC1 (stereo not given),9.0,.,.,7.94µM*,.
CCCC(=O)Nc1cc(-c2nn(C)c(=O)c3ccccc23)ccc1N1CCCCC1,23.3,.,.,.,.
COC(=O)C[C@H]1C[C@@H]2c3cc(NS(=O)(=O)c4ccc(OC)cc4)ccc3O[C@@H]2[C@H](CO)O1,14.7,.,.,.,.
O=C(NC(Cc1ccccc1)C(=O)O)c1cccnc1Cl (stereo not given),.,-1.4%,10.1%,0.0%,30.5%
CCN(CC)C(=O)CSc1nc(O)c(Cc2ccc(OC)cc2)c(=O)[nH]1,26.5,-21.2%,9.8%,0.3%,-5.8%
Cc1cc(C)c(C(=O)Nc2ccc(Br)c(C(F)(F)F)c2)c(C)c1,?,-5.7%,9.28µM*,4.1%,13.1µM*
COc1ccc(NC(=O)c2cc(S(=O)(=O)N3CCCCC3)c[nH]2)cc1Cl,?,1.3%,11.2%,-7.8%,?
COc1ccc(N2CCN(S(=O)(=O)CCNC(=O)/C=C/c3ccccc3)CC2)cc1,16.0,.,15.9%,3.1%,9.4%
